Common to all, as to assay: NCI-60 one-dose screen, 48 h (100 = growth as untreated, 0 = no growth, -100 = all killed)
Common to all, as to settings: 10 µM unless noted

Assay [1] deals with NCI-H23 lung.
Assay [2] has as its system NCI-H226 lung.
Assay [3] relates to NCI-H322M lung.
The subject of assay [4] is HOP-62 NSCLC.
Assay [5] deals with NCI-H460 lung.
The test system of assay [6] is NCI-H522 lung.
Assay [7] concerns A549/ATCC NSCLC.
In assay [8] the test system is 786-0 renal.
Assay [9] deals with COLO 205 colon.
Assay [10] deals with DU-145 prostate.
The test system of assay [11] is K-562 leukemia.
In assay [12] the test system is MDA-MB-231 breast.
The subject of assay [13] is RXF 393 renal.
Assay [14] concerns SF-268 CNS.
Assay [15] deals with SF-295 CNS.
Assay [16] deals with SF-539 CNS.
For assay [17], the system named is UACC-257 melanoma.
Assay [18] has as its system M14 melanoma.

From PubChem BioAssay (NCI) come the findings set out here.

Molecules are shown by their SMILES. The panel holds about 83,000 compounds, 20% with a hit somewhere; the sample as a whole holds those more often.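 Each cell line was grown in a 96-well plate and treated with one concentration of compound for 48 hours. Values below 10 were considered active.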 A number with no mark means an inactive call. Calls of active or inactive are those of the source.

In the case of `Nc1nc(N)c2c(n1)NC(c1ccc(Cl)cc1)CC(c1ccc(Nc3nc(NCCO)nc(N4CCOCC4)n3)cc1)=N2` (stereo not given), the growth in assay [1] was 85.2%; in [2], 82%; in [3], 95.5%; in assay [4], 80.2%; in assay [5], 79.8%; in assay [6], 65.8%. The growth in assay [7] is 86.3%; in [8] it was 67.8%; in [9] it was 72.6%; in assay [10], 86.1%; in assay [11], 31.1%; in assay [12] it was 80.5%. The growth in [13] was 61.2%; in assay [14] it was 61.8%; in assay [15], 76.2%; in [16], 78.4%; in assay [17] it was 84.6%.
For `FC(F)(F)c1cc(Nc2cccc(Oc3ccc(NC4=NCCN4)nc3)c2)ccc1Cl`, the growth in assay [1] was 19.5%; in assay [2], 41.9%; in [3], -3.79% (active); in [4], -47.9% (active); in [5], -69.2% (active); in [6], 2.14% (active). For the same molecule, the growth was 12.1% in assay [7]; -11.4% (active) in [8]; -38.3% (active) in assay [9]; -19.3% (active) in assay [10]; -19% (active) in assay [11]; 9.73% (active) in [12]. Also, the growth in [13] is 18.1%; in assay [14] it was 34.8%; in assay [15], -78.5% (active); in assay [16] it was 51.6%; in assay [17], 27%; in assay [18], -50.7% (active).
On to `O=C(CN1CCN(c2cc(=O)n(-c3ccccc3)c3ccccc23)CC1)Nc1ccc(F)cc1`, for which the growth is 57.5% in assay [1]; 63.6% in assay [2]; 83.6% in assay [3]; 83% in [4]; 71.1% in assay [5]; 66.1% in assay [6]. The growth is 74.7% in [7]; 81.9% in assay [8]; 85.3% in assay [9]; 68.5% in assay [10]; 37.3% in assay [11]; 63% in assay [12]. In addition, the growth in assay [13] was 71.9%; in assay [14], 69.2%; in assay [15], 71.8%; in assay [16] it was 76.6%; in assay [17], 49.7%; in assay [18], 75.7%.
Regarding `C#C[C@]1(O)CC[C@H]2[C@@H]3CC=C4c5sc(-c6ccc(C)cc6)nc5CC[C@]4(C)[C@H]3CC[C@@]21C`, the growth was 46.4% in assay [1]; 99.3% in [2]; 33% in [3]; 23.2% in assay [4]; -0.692% (active) in [5]; 27.6% in [6]. The growth in [7] is 38.3%; in assay [8] it was -52.5% (active); in [9] it was 104%; in assay [10], 39.8%; in assay [11] it was 6.37% (active); in assay [12], 4.97% (active). Further, the growth in assay [13] was -68.1% (active); in [14], 7.62% (active); in [15], -66.5% (active); in assay [16], -47.7% (active); in [17], -17.9% (active); in [18], -49.9% (active).
Take `C#C[C@]1(O)CC[C@H]2[C@@H]3CC=C4c5sc(-c6cccc(O)c6)nc5CC[C@]4(C)[C@H]3CC[C@@]21C`: the growth in assay [1] is -26.8% (active); in [2], -29.4% (active); in assay [3], -5.55% (active); in [4] it was -20.8% (active); in assay [5] it was -52.9% (active); in assay [6] it was 3.14% (active). The growth in assay [7] was -16.2% (active); in [8], -57.6% (active); in [9], -25.3% (active); in assay [10], 2.17% (active); in assay [11], -5.49% (active); in assay [12], -40.8% (active). Moreover, the growth in assay [13] is -68.5% (active); in assay [14], -15.4% (active); in assay [15], -64.7% (active); in [16], -68.9% (active); in assay [17] it was -42.6% (active).
Take `CNc1ncc2cc(-c3ccc(-c4ncccc4F)cc3Cl)c(=O)n(CC3OCC(N)CO3)c2n1` (stereo not given): the growth in assay [1] was 78.4%; in assay [2] it was 64.3%; in assay [3], 79.5%; in [4] it was 47.1%; in assay [5], 102%; in [6], 75.7%. For the same molecule, the growth was 57.1% in assay [7]; 56.9% in [8]; 46.4% in assay [9]; 63.3% in [10]; 78.8% in [11]; 10.8% in [12]. For the same molecule, the growth is -9.68% (active) in assay [13]; 24.8% in assay [14]; 74.3% in assay [15]; 67.4% in assay [16]; 93% in [17]; 87.9% in assay [18].
As to `O=C(CCn1c[n+](CC(=O)c2ccc(-c3ccccc3)cc2)c2ccccc21)Nc1cccc2cccnc12`, the growth in [1] is 60.2%; in assay [2], 57%; in [3] it was 82.8%; in assay [4] it was 94.4%; in assay [5], 55.3%; in [6], 41.7%. Moreover, the growth in assay [7] was 89.8%; in assay [8], 71.5%; in assay [9], 44.2%; in [10], 78.9%; in assay [11] it was 22.9%; in assay [12] it was 49.6%. The growth in assay [13] is 69.6%; in assay [14] it was 55%; in assay [15] it was 89.6%; in assay [16], 75.5%; in [17], 23.6%; in assay [18], 49.1%.
Regarding `CC1(C)NCCC[C@]2(C)[C@H]3C/C(=N\O)C4[C@@H]5C[C@@](C)(CO)CC[C@]5(C)CC[C@@]4(C)[C@]3(C)CC[C@@H]12` (stereo not given in full), the growth in assay [1] was 94.2%; in [2], 94.3%; in [3], 101%; in assay [4], 111%; in [5], 100%; in assay [6], 97.4%. For the same molecule, the growth in assay [7] is 95.3%; in assay [8], 98.4%; in [9] it was 103%; in assay [10], 106%; in assay [11], 80.7%; in assay [12], 93.7%. Besides, the growth in [13] is 91.5%; in [14], 87.6%; in [15] it was 100%; in [16], 97.8%; in [17], 102%; in assay [18], 101%.
On to `O=C(CN1CCN(c2cc(=O)n(-c3ccccc3)c3ccccc23)CC1)Nc1nc(-c2ccc(Cl)cc2)cs1`, for which the growth in assay [1] was 49.8%; in assay [2], 47.4%; in assay [3], 89.1%; in assay [4], 65.8%; in assay [5], 54.8%; in assay [6] it was 56.3%. Further, the growth was 52.6% in assay [7]; 67.6% in assay [8]; 57.3% in assay [9]; 61.6% in assay [10]; 24.2% in assay [11]; 74.7% in [12]. Further, the growth is 67% in assay [13]; 54.5% in assay [14]; 62.6% in assay [15]; 76.1% in [16]; 28% in assay [17]; 55.1% in assay [18].
